Screens from PubChem.
Most compounds without a hit are left out; they make up all but 7.3% or so of the library.
ELG1 genotoxic: qHTS screen for small molecules that induce genotoxicity in human embryonic kidney (HEK293T) cells expressing luciferase-tagged ELG1 | Potency, µM (doses to about 46 µM), for inactives: at the highest dose activity change, positive = activation, actives largely listed as activators | actives 1.3% (n = 330,000) | HEK293T ELG1-luciferase reporter, luminescence, 16 h | AID 504466, 2011; note: % of control where 0% means no effect; nearly all actives have a fitted effect of over 60% in size
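Reporter readout depends on ELG1 protein level, which increases with genetic stress. After 16 hr compound exposure at 37 °C, luciferase activity was quantified using ONE-Glo.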
KinaseGlo FLuc: Counterscreen for Luciferase (Kinase-Glo TM) Inhibition. actives 0.28% (n = 200,000). Kinase-Glo luciferase, ATP luminescence, 8 min. Potency, µM (doses to about 38.3 µM), without a hit: top-dose activity change, negative = inhibition, actives largely listed as inhibitors. AID 1379, 2008. Luciferin 4-monooxygenase (Photuris pensylvanica), Q27757; note: % is set by controls: 0 for no effect and ±100 for the full control effect; nearly all actives have a fitted effect of over 60% in size
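Compounds were added to a substrate mix at pH 7.2 (50 mM imidazole, 10 uM ATP, within the enzyme's linear range), followed by Kinase-Glo detection reagent; luminescence was measured after 8 minutes at ambient temperature.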
NPC1 promoter act: qHTS Assay for NPC1 Promoter Activators; Huh7 NPC1 promoter luciferase reporter, 24 h; Potency, µM (doses to about 9.22 µM), inactives show at the highest dose activation, hits mostly activators; actives 2.4% (n = 320,000); note: % of control where 0% means no effect; nearly all actives have a fitted effect of over 60% in size
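NPC1 promoter–luciferase Huh7 cells; 24 h compound; luminescence.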
Rab9 prom act: qHTS Assay for Rab9 Promoter Activators; Huh7 Rab9 promoter-luciferase reporter, luminescence, 24 h; Potency, µM (titrated, usually from 9.22 µM), for the others: at the top dose activation, negative = inhibition, usual class: activators; actives 2.8% (n = 320,000); note: % of control where 0% means no effect; nearly all actives have a fitted effect of over 60% in size
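Using Huh7 cells stably transfected with Rab9 promoter–luciferase, compounds were incubated 24 h at 37 °C, 5% CO2; luciferase luminescence was read 10 min after reagent addition.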
SMN2 splice enh: qHTS Assay for Enhancers of SMN2 Splice Variant Expression; HEK293 SMN2-luciferase splicing reporter, luminescence, 30-36 h; Potency, µM (highest dose often 46.1 µM), for inactives: at the highest dose activity change, positive = activation, actives largely listed as activators; AID 1458, 2008; actives 2.8% (n = 210,000); note: % of control where 0% means no effect; nearly all actives have a fitted effect of over 55% in size
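HEK293 cells carry an SMN2 […]–luciferase reporter in which exon 7 inclusion puts luciferase in frame. Cells were plated 10-12 h before compound addition, then incubated 30-36 h at 37C. ONE-Glo luminescence was read; sodium butyrate at 4.5 mM final served as control.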
FLuc modulator: qHTS profiling assay for firefly luciferase inhibitor/activator using purifed enzyme and Km concentrations of substrates (counterscreen for miR-21 project); AID 588342, 2011; Potency, µM (titrated, usually from 57.5 µM), without a hit: at the top dose activity change, negative = inhibition, usual class: inhibitors; actives 6.9% (n = 360,000); purified FLuc, Km substrates, luminescence inhibition;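 note: plate controls were vehicle for no effect and reference inhibitor for full effect; nearly all actives have a fitted effect of over 55% in size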
Target sequence (P08659 whole entry, looked up): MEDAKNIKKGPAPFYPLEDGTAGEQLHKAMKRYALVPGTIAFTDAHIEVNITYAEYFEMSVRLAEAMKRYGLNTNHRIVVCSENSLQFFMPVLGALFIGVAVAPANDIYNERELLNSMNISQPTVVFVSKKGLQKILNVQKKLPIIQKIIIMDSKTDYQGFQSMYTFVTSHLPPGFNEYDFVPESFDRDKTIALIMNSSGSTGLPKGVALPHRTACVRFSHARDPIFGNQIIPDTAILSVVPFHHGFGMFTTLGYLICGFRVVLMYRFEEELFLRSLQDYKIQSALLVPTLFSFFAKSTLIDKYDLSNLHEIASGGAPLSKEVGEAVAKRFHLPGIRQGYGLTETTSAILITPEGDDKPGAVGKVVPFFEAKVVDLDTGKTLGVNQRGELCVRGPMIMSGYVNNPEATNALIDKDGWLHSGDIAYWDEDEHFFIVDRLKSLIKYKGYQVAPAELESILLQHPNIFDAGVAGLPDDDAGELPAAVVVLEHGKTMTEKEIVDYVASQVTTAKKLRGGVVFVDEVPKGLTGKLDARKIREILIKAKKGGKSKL
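Biochemical qHTS of compounds, final roughly 60 µM downward over six points, against 10 nM purified firefly luciferase using Km concentrations of substrates (10 uM D-luciferin, 10 uM ATP) in Tris acetate pH 7.5 buffer; luminescence output.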
Starred values were filed as active, the others as inactive; ? = inconclusive; . = no result shown; [ ] = dose if it differs, or a comment. Calls come from the whole dose curve; as a rule, active = well fitted curve in the direction sought with a large enough effect; inconclusive = small, poorly fitted or top-dose-only effect, or another doubt; inactive = no such curve, though single readings can be large; an effect the other way counts as inactive or inconclusive. Potency is the fitted concentration of half-maximal effect.

SMILES | ELG1 genotoxic | KinaseGlo FLuc | NPC1 promoter act | Rab9 prom act | SMN2 splice enh | FLuc modulator
Cc1ccccc1CC(=O)Nc1ccc2c(c1)CCC2 | 9% | . | -1% | 3% | . | ?
O=C(NC12CC3CC(CC(C3)C1)C2)c1ccc(-c2ccc(Cl)cc2)o1 | ? | 2% | ? | 3.2µM* | 16µM* | ?
CCCCC[C@H](O)/C=C/C=C\C=C\C=C\[C@@H](O)[C@@H](O)CCCC(=O)O | . | 3% | . | . | -3% | .
COc1ccc(N2CCN(C(=O)c3ccc4c(c3)N(Cc3ccc(F)cc3)C(=O)c3ccccc3S4=O)CC2)cc1 (stereo unspecified) | . | . | . | . | -7% | -1%
COc1cccc(Cc2nc3ccccc3nc2SCC(=O)N2CCCc3ccccc32)c1 | . | . | . | . | . | 2%
CCCn1c2ccccc2c2nc3ccccc3nc21 | -6% | 2% | -2% | 2% | 1% | 2%[2.3 µM]
c1ccc2sc(N3CCOCC3)nc2c1 | ? | -7% | ? | ? | ? | ?
C=CCn1cccc(C(=O)Nc2ccc(SC)cc2)c1=O | 7% | . | ? | 4µM* | . | 12µM*
O=C(CNC(=O)c1ccc2c(c1)OCCO2)N/N=C/c1ccc(O)cc1O | 1% | 0% | -2% | 2% | 7% | -14%
Cc1ccc(OCc2csc(N)n2)cc1 | ? | -4% | ? | 4µM* | 13µM* | 24µM*
O=C(CSc1nc(O)c(C/C=C/c2ccccc2)c(=O)[nH]1)Nc1cccc(F)c1 | . | . | . | . | -8% | 11µM*
COc1cc(/C=N/NC(=S)NCCc2ccccc2)cc(OC)c1OC | 4% | . | -1% | -3% | . | 27µM*
Cc1ccc(CSc2cn(CC(=O)N3CCCC3)c3ccccc23)cc1 | . | . | . | . | . | 15µM*
CCN(C(=O)c1cc(S(=O)(=O)N2CCc3ccccc32)cn1C)c1cccc(C)c1 | . | . | . | . | . | -3%
COc1ccc(C(=O)OCC(=O)Nc2ncc([N+](=O)[O-])s2)cc1OC | 2% | . | 3% | -2% | . | -19%
CCOC(=O)N/N=C(\C)c1ccc(Br)cc1 | ? | 15% | 12% | 17% | -11% | 17µM*
Cc1cc(NC(=O)Nc2nc3c(s2)CCCCCC3)ccc1Br | . | . | . | . | . | 0%
Cc1ccc2nc(N3C(=O)C(O)=C(C(=O)c4cc5ccccc5o4)C3c3cccs3)sc2c1 (stereo unspecified) | ? | -1% | 27% | 21% | 9% | 4.8µM*
Cc1ccc(C(=O)N/N=C/c2ccc(S(=O)(=O)O)o2)c(Cl)c1 | 0% | 15% | -2% | -20% | 9% | 15µM*
COc1ccc(CC(=O)OCC(=O)Nc2ccc(C(=O)Nc3ccc(OC)cc3)cc2)cc1 | 12% | . | 13% | 16% | . | -2%
Cc1nn(-c2ccccc2)c(N)c1Sc1ccc([N+](=O)[O-])cc1 | 1% | 1% | 9% | 2% | -38% | -5%
Cc1ccc(-c2nc3n(n2)Cc2ccccc2-3)cc1 | ? | ? | 3.5µM* | 3.2µM* | 1.3µM* | 0.3µM*
Cc1ccsc1C(=O)NCCc1nnc2ccccn12 | ? | . | ? | 2.5µM* | . | ?
O=C(O)c1cccc(Nc2nc(-c3cc4ccccc4oc3=O)cs2)c1 | ? | . | 2.8µM* | ? | . | 6µM*
CC1CC(C)CN(c2ncnc3c2cnn3Cc2ccc(Cl)cc2)C1 (stereo unspecified) | 0% | -1% | 2% | -9% | 5% | 0%
SMILES | ELG1 genotoxic | KinaseGlo FLuc | NPC1 promoter act | Rab9 prom act | SMN2 splice enh | FLuc modulator
O=C(c1ccc(F)cc1)c1cc2ccccc2o1 | ? | . | ? | 22% | . | 11µM*
COc1cc(C2c3cc4c(cc3C(OC3OC5COC(C)O[C@@H]5C(O)C3O)C3COC(=O)C23)OCO4)cc(OC)c1O (stereo partly specified) | . | 3% | . | . | -58% | .
COCC(=O)Nc1ccc(Br)cc1C | 3% | -4% | -1% | -3% | -3% | 6%
CCOCC(=O)O | . | . | . | . | -11% | .
CCc1ccc(S(=O)(=O)Nc2cccc(-c3ccc(N4CCCCC4)nn3)c2)s1 | . | . | . | . | . | 2.7µM*
CCCC(=O)N1CCc2cc(OC)c(OC)cc2C1COc1ccc2c(C)cc(=O)oc2c1 (stereo unspecified) | . | . | . | . | 2% | 1%
Cn1cccc1/C=C1\CC(C(C)(C)C)C/C(=C\c2cccn2C)C1=O (stereo unspecified) | -14% | 13% | -23% | -19% | -28% | -1%
Fc1ccccc1NC(=S)N1CCC(c2ccccc2)C1 (stereo unspecified) | ? | -2% | ? | ? | 79% | ?
CCOC(=O)C(=CNc1ccc(C(F)(F)F)cc1Cl)C(=O)OCC | -1% | . | 2% | 3% | . | 13µM*
O=c1oc2ccccc2c(O)c1C=NCc1ccccn1 | -9% | -8% | -10% | -3% | 4% | ?
CCOc1ccccc1CNC(=O)c1cc2c(=O)n(Cc3ccccc3)ccc2nc1C | . | . | . | . | . | -10%
N#Cc1ccc(CS(=O)(=O)c2ccccc2)cc1 | . | -1% | . | . | 6% | .
Cc1ccccc1Nc1nc(-c2sc(NC(=O)c3cccc(Cl)c3)nc2C)cs1 | 0% | -7% | -1% | 0% | -18% | ?
Cc1ccc(NC(=O)c2ccccc2)cc1C | 8% | . | 13% | 6% | . | 15µM*
Cc1ccc(C(=O)NCCc2cccc(Cl)c2)cc1[N+](=O)[O-] | 13% | -2% | 22% | 25% | 24% | 27µM*
NC(=O)C1=CN(C2OC(COP(=O)(O)OP(=O)(O)OC[C@H]3O[C@@H](n4cnc5c(N)ncnc54)[C@H](OP(=O)(O)O)[C@@H]3O)C(O)C2O)C=CC1 (stereo partly specified) | . | . | 5%[46.1 µM] | 0%[46.1 µM] | . | .
CCCCc1nc2cc(C(=O)NC(C)c3cnn(C)c3)ccc2o1 (stereo unspecified) | ? | . | ? | 4µM* | . | ?
CC(C)(C)Cc1nc(-c2ccccn2)no1 | 18µM* | 0% | ? | ? | ? | ?
Clc1ccc2c(c1)N(CCCN1CCCC13CCCCC3)c1ccccc1S2 | . | -1%[7.66 µM] | . | . | 2%[9.22 µM] | .
C/C(=C\c1ccc(N)cc1)c1nc2ccccc2[nH]1 | ? | . | 2.5µM* | 2.2µM* | . | 3µM*
N#Cc1ccsc1NC(=O)CCc1ccccc1 | ? | -15% | 0% | ? | 13µM* | 15µM*
O=C(CSc1nnc(NC(=O)NC2CCCCC2)s1)Nc1ccccc1F | . | . | . | . | . | 3µM*
Cc1cc(=O)[nH]c2nnc(SCC(=O)Nc3cc(C(F)(F)F)ccc3Cl)n12 | . | . | . | . | . | 3%
CCOC(=O)Cn1cc(/C=N/NC(=O)c2cc3ccccc3o2)c2ccccc21 | 0% | . | 4% | -3% | . | 13µM*
